According to PubChem BioAssay (NCATS):
Inconclusive results are not listed. Active and inactive are the calls of the source. Calls follow the shape of the dose curve; as a rule, active = well fitted curve in the direction sought with a large enough effect; inconclusive = small, poorly fitted or top-dose-only effect, or another doubt; inactive = no such curve, though single readings can be large; an effect the other way counts as inactive or inconclusive.

Assays:
CRL-7250 = normal cell line; test: Cytotoxic Profiling of Annotated Libraries Using Quantitative High-Throughput Screening (AID 1296008); conditions: Five cell lines viability, CellTiter-Glo ATP luminescence, 48-72 h; max response: stronger effect = lower value; also: nearly all actives have a fitted effect of over 60% in size; as to max response: % is scaled to controls: 0 for no effect and ±100 for the full control effect
Procedure, shortened: (§1)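 Cells exposed to compounds for 48 or 72 hr at 37 degrees Celsius. Viability read as ATP-coupled luminescence with CellTiter-Glo after 10 min at room temperature.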

HEK293 = test: as above; conditions: Five cell lines viability, CellTiter-Glo ATP luminescence, 48-72 h; max response: stronger effect = lower value
Procedure, shortened: as §1

HaCat [1] = test: as above; conditions: Five cell lines viability, CellTiter-Glo ATP luminescence, 48-72 h; max response: stronger effect = lower value
Procedure, shortened: as §1

KB-3-1 = test: as above; conditions: Five cell lines viability, CellTiter-Glo ATP luminescence, 48-72 h; max response: stronger effect = lower value
Procedure, shortened: as §1

NIH3T3 = test: as above; conditions: Five cell lines viability, CellTiter-Glo ATP luminescence, 48-72 h; max response: stronger effect = lower value
Procedure, shortened: as §1

HACAT [2] = test: qHTS assay to identify novel small-molecules to repurpose for Merkel cell carcinoma treatment (AID 1296009); conditions: MCC and control cell lines, CellTiter-Glo viability, 72 h; at 44.8 µM (top of the series) unless noted; also: nearly all actives have a fitted effect of over 60% in size
Procedure, shortened: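 Cells were treated for 72 hr at 37 degree celsius with compounds in 8- or 11-point dose response. Viability was read by CellTiter-Glo luminescence, normalized to no-cell (cytotoxicity) and DMSO controls.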

C33A = test: Primary qHTS to identify gynecologic anti-cancer compounds using libraries of approved drugs and bioactive compounds (AID 1345084); conditions: Gynecologic cancer cell panel viability, ATPlite luminescence, 48 h; series mostly up to 57.5 µM; also: % is scaled to controls: 0 for no effect and ±100 for the full control effect; nearly all actives have a fitted effect of over 55% in size
Procedure, shortened: (§2)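 ATP-based viability (ATPlite), 1,000 cells/well, 16 h pre-incubation, 48 h compound at 37 C, 5% CO2, 15 min RT before read.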

CAOV3 = test: as above; conditions: Gynecologic cancer cell panel viability, ATPlite luminescence, 48 h; series mostly up to 57.5 µM
Procedure, shortened: as §2

CASKI = test: as above; conditions: Gynecologic cancer cell panel viability, ATPlite luminescence, 48 h; series mostly up to 57.5 µM
Procedure, shortened: as §2

Es-2 = test: as above; conditions: Gynecologic cancer cell panel viability, ATPlite luminescence, 48 h; series mostly up to 57.5 µM
Procedure, shortened: as §2

HeLa = test: as above; conditions: Gynecologic cancer cell panel viability, ATPlite luminescence, 48 h; series mostly up to 57.5 µM
Procedure, shortened: as §2

Hek293T = test: as above; conditions: Gynecologic cancer cell panel viability, ATPlite luminescence, 48 h, control line for the selectivity index; series mostly up to 57.5 µM
Procedure, shortened: as §2

JEG-3 = test: as above; conditions: Gynecologic cancer cell panel viability, ATPlite luminescence, 48 h; series mostly up to 57.5 µM
Procedure, shortened: as §2

OV90 = test: as above; conditions: Gynecologic cancer cell panel viability, ATPlite luminescence, 48 h; series mostly up to 57.5 µM
Procedure, shortened: as §2

PA-1 = test: as above; conditions: Gynecologic cancer cell panel viability, ATPlite luminescence, 48 h; series mostly up to 57.5 µM
Procedure, shortened: as §2

Cc1cc(C(=O)N2Cc3cnn(C)c3Nc3ccccc32)ccc1CNC(=O)N1CCN(Cc2cc(O)cc(O)c2)CC1
inactive: outcome (CRL-7250) | max response (HEK293) -0.745% | outcome (HaCat [1]) | outcome (KB-3-1) | max response (NIH3T3) -0.633% | outcome (HACAT [2]) | Potency (C33A) | Potency (CAOV3) | outcome (CASKI) | Potency (Es-2) | Potency (HeLa) | Potency (Hek293T) | Potency (JEG-3) | Potency (OV90) | Potency (PA-1)

COc1cc(C(O)C2COC(c3ccc(OC4OC(CO)C(O)C(O)C4O)c(OC)c3)C2CO)ccc1O (stereo not given)
inactive: max response (CRL-7250) -6.83% | max response (HEK293) -1.12% | outcome (HaCat [1]) | max response (KB-3-1) 8.83% | max response (NIH3T3) -19.8% | outcome (HACAT [2]) inactive [at 17.4 µM] | Potency (C33A) | Potency (CAOV3) | outcome (CASKI) | Potency (Es-2) | Potency (HeLa) | Potency (Hek293T) | Potency (JEG-3) | Potency (OV90) | Potency (PA-1)

CC(=O)O[C@H]1[C@H](O[C@H]2CC[C@]34C[C@]35CC[C@]3(C)[C@@H]([C@@]6(C)CC[C@@H](C(C)(C)O)O6)[C@@H](O)C[C@@]3(C)[C@@H]5C[C@H](O[C@@H]3O[C@H](CO)[C@@H](O)[C@H](O)[C@H]3O)[C@H]4C2(C)C)OC[C@@H](OC(C)=O)[C@@H]1O
inactive: max response (CRL-7250) -0.709% | max response (HEK293) -4% | outcome (HaCat [1]) | outcome (KB-3-1) | max response (NIH3T3) 1.91% | outcome (HACAT [2]) | Potency (C33A) | Potency (CAOV3) | outcome (CASKI) | Potency (Es-2) | Potency (HeLa) | Potency (Hek293T) | Potency (JEG-3) | Potency (OV90) | Potency (PA-1)

CCc1cc(CC[C@]2(C3CCCC3)CC(O)=C(Cc3nc4nc(C)cc(C)n4n3)C(=O)O2)cc(CC)n1
inactive: outcome (CRL-7250) | max response (HEK293) 0.838% | outcome (HaCat [1]) | max response (KB-3-1) -0.912% | max response (NIH3T3) -7.94% | outcome (HACAT [2]) | Potency (C33A) | Potency (CAOV3) | outcome (CASKI) | Potency (Es-2) | Potency (HeLa) | Potency (Hek293T) | Potency (JEG-3) | Potency (OV90) | Potency (PA-1)

C[C@]12CC[C@@H]3c4ccc(O)cc4CC[C@H]3[C@@H]1C[C@@H](O[C@@H]1O[C@H](C(=O)O)[C@@H](O)[C@H](O)[C@H]1O)[C@@H]2O
inactive: max response (CRL-7250) 2.29% | max response (HEK293) -7.39% | outcome (HaCat [1]) | max response (KB-3-1) 4.13% | max response (NIH3T3) -7.98% | outcome (HACAT [2]) | Potency (C33A) | Potency (CAOV3) | outcome (CASKI) | Potency (Es-2) | Potency (HeLa) | Potency (Hek293T) | Potency (JEG-3) | Potency (OV90) | Potency (PA-1)

CC1CCCCCCCc2cc(O)cc(O)c2C(=O)O1 (stereo not given)
inactive: outcome (CRL-7250) | max response (HEK293) 0.839% | outcome (HaCat [1]) | outcome (KB-3-1) | max response (NIH3T3) 0.752% | outcome (HACAT [2]) | Potency (C33A) | Potency (CAOV3) | outcome (CASKI) | Potency (Es-2) | Potency (HeLa) | Potency (Hek293T) | Potency (JEG-3) | Potency (OV90) | Potency (PA-1)

CC1(C)CC[C@]2(C(=O)O)[C@H](O)C[C@]3(C)C(=CCC4[C@@]5(C)CC[C@H](O[C@@H]6OC[C@@H](O)[C@H](O)[C@H]6O)[C@@](C)(C(=O)O)C5CC[C@]43C)[C@@H]2C1 (stereo not given in full)
inactive: max response (CRL-7250) -5.63% | max response (HEK293) 0.0666% | outcome (HaCat [1]) | max response (KB-3-1) 9.63% | max response (NIH3T3) 0.796% | outcome (HACAT [2]) inactive [at 17.4 µM] | Potency (C33A) | Potency (CAOV3) | outcome (CASKI) | Potency (Es-2) | Potency (HeLa) | Potency (Hek293T) | Potency (JEG-3) | Potency (OV90) | Potency (PA-1)

C/C=C/C=C/[C@@H]1O[C@](O)([C@H](CC)C(=O)NC/C=C/C=C(\C)[C@@H](OC)[C@@H](C)[C@@H]2O[C@H](/C=C/C=C/C=C(\C)C(=O)c3c(O)ccn(C)c3=O)[C@H](O)[C@@H]2O)[C@H](O)[C@H](O)C1(C)C
inactive: max response (CRL-7250) -0.994% | max response (HEK293) -2.35% | outcome (HaCat [1]) | outcome (KB-3-1) | max response (NIH3T3) 2.66% | outcome (HACAT [2]) inactive [at 9.27 µM] | activity change, negative = cytotoxicity (C33A) 0.106% [at 11.6 µM] | activity change, negative = cytotoxicity (CAOV3) 11.3% [at 11.6 µM] | activity change, negative = cytotoxicity (CASKI) -1.78% [at 11.6 µM] | activity change, negative = cytotoxicity (Es-2) -3.84% [at 11.6 µM] | activity change, negative = cytotoxicity (HeLa) 12.5% [at 11.6 µM] | activity change, negative = cytotoxicity (Hek293T) -0.774% [at 11.6 µM] | activity change, negative = cytotoxicity (JEG-3) -3.88% [at 11.6 µM] | activity change, negative = cytotoxicity (OV90) -4.64% [at 11.6 µM] | activity change, negative = cytotoxicity (PA-1) -1.69% [at 11.6 µM]

CC1(C)CC[C@]2(C(=O)O)CC[C@]3(C)C(=CCC4[C@@]5(C)C[C@@H](O)[C@H](O)[C@@](C)(CO)C5[C@H](O)C[C@]43C)[C@@H]2C1 (stereo not given in full)
inactive: outcome (CRL-7250) | max response (HEK293) -6.35% | outcome (HaCat [1]) | outcome (KB-3-1) | max response (NIH3T3) 0.343% | outcome (HACAT [2]) inactive [at 17.4 µM] | Potency (C33A) | Potency (CAOV3) | outcome (CASKI) | Potency (Es-2) | Potency (HeLa) | Potency (Hek293T) | Potency (JEG-3) | Potency (OV90) | Potency (PA-1)

C=C1CCC[C@]2(C)CC[C@@](O)(C(=C)C(=O)O)C[C@@H]12
inactive: max response (CRL-7250) -0.228% | max response (HEK293) -21.6% | outcome (HaCat [1]) | max response (KB-3-1) -4.38% | max response (NIH3T3) -3.81% | outcome (HACAT [2]) | Potency (C33A) | Potency (CAOV3) | outcome (CASKI) | Potency (Es-2) | Potency (HeLa) | Potency (Hek293T) | Potency (JEG-3) | Potency (OV90) | Potency (PA-1)

CC(=O)O[C@@H]1C[C@@H](C)[C@](O)(CCC2=CC(=O)OC2)[C@@]2(C)CCCC(C)(C)C12 (stereo not given in full)
inactive: outcome (CRL-7250) | max response (HEK293) -5.82% | outcome (HaCat [1]) | max response (KB-3-1) 9.64% | max response (NIH3T3) 2.01% | outcome (HACAT [2]) | Potency (C33A) | Potency (CAOV3) | outcome (CASKI) | Potency (Es-2) | Potency (HeLa) | Potency (Hek293T) | Potency (JEG-3) | Potency (OV90) | Potency (PA-1)
